CYP2C19 act – activators of human cytochrome P450 2C19. P33261. recombinant CYP2C19, luciferin-H EGE luminescence; hits give high values; 0 = fully inhibited enzyme, 1 = untreated enzyme. activation factor at 5 µM. 96,000 tested, under 10 active. AID 1025;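 active = activation factor of at least 2 at 5 µM in the primary screen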;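 also: 0 = wells with 2.5 mM tranylcypromine and 1 = vehicle-only wells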
CYP2C9 inh – blocks human cytochrome P450 2C9. P11712. CYP2C9 Supersomes, luciferin-H conversion, luminescence. inhibition, % at 5 µM. actives 20% (n = 96,000). AID 777;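 active = blocking of liver enzyme CYP2C9 beyond about 50% at 5 µM, limit read from the data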
PLAP act – activators of human placental alkaline phosphatase; AID 696; activation fold at 20 µM; actives 1.2% (n = 96,000); purified PLAP enzyme, luminescent substrate read-out; hits give high values; in the data active = activation fold above about 2
Target sequence (P05187 whole entry, looked up): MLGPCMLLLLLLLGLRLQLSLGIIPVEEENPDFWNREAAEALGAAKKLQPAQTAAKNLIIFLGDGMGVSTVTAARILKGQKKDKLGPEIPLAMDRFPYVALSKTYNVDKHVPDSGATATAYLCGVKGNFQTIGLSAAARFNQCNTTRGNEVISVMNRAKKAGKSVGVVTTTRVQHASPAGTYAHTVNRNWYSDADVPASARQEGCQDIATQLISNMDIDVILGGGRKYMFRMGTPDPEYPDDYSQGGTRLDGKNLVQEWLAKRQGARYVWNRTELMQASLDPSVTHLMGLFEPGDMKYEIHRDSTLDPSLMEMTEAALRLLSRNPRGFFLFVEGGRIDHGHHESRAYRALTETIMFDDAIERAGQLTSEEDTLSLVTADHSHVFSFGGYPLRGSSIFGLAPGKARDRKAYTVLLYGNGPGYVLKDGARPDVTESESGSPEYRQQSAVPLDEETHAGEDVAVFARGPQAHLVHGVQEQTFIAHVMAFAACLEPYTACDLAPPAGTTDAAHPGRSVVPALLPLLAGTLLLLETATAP
CYP2C19 inhib – blocks human cytochrome P450 2C19; CYP2C19 Supersomes, luciferin-H EGE luminescence, 30 min; actives 21% (n = 96,000); P33261; inhibition, % at 5 µM;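 active = CYP2C19 inhibition above a set limit at 5 µM in the primary screen, cut at about 50% in these data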;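 also: plate controls were negative control wells for no effect and 2.5 mM tranylcypromine positive control for full effect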
CYP2C9 act – CYP2C9 (human) activation. actives 1.4% (n = 96,000). P11712. recombinant CYP2C9, luciferin-H conversion, luminescence; hits give high values; factor 1 = untreated enzyme, 0 = blocked. activation factor at 5 µM. AID 1024;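 active = activation factor of 2 or more for CYP2C9 at a 5 µM dose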;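 also: 0 = sulfaphenazole-blocked wells and 1 = vehicle-only wells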
* hit, by the source's call; . = not tested or not shown. This is a sample that favours compounds with a hit; in the whole collection about 31% have one here.

SMILES	CYP2C19 act	CYP2C9 inh	PLAP act	CYP2C19 inhib	CYP2C9 act
CCOC(=O)c1c(C)sc(Sc2ccc(Cl)cc2[N+](=O)[O-])c1OC	0.2	21	0.9	81*	0.8
COc1ccccc1NC(=O)CN1CCN(CC(=O)Nc2ccc(OCc3ccccc3)cc2)CC1	0.1	79*	1.2	87*	0.2
O=[N+]([O-])c1ccc(Sc2cccc3cccnc23)cc1	0.2	42	0.8	84*	0.6
Cc1cc2cc(CNC(=O)CC(C)C)ccc2n1C	0.6	-7	1	38	1.1
CCn1c(SCC(=O)N2CCCCC2)nnc1-c1ccc(S(=O)(=O)N2CCN(C)CC2)cc1	0.8	-1	1.6	20	1
Cc1ccccc1N1CCN(C(=O)c2ccc(Oc3ccc(C(F)(F)F)cn3)cc2)CC1	0.8	76*	1.4	19	0.2
CC(=O)Nc1ccc(Oc2ncccn2)cc1	1.1	-10	.	-14	1.1
COc1ccccc1-c1ccc(=O)n(CC(=O)NCc2ccc3c(c2)OCO3)n1	0.4	-38	1.5	56*	1.4
CCOC(=O)CN1C=C(c2ccc3ccccc3n2)C(C[N+](=O)[O-])c2ccccc21 (centres undefined)	0.3	92*	1.5	72*	0.1
Cc1cccc(NC(=O)CN(C)S(=O)(=O)c2cnc[nH]2)c1	0.1	93*	1	90*	0.1
O=P(COc1ccccc1)(c1ccccc1)c1ccccc1	0.6	72*	0.9	45	0.3
COc1nc(NC(C)(C)C)nc(Oc2ccc(=O)n(-c3ccccc3)n2)n1	0.6	56*	1.2	42	0.4
COC(=O)c1[nH]c2ccc(Cl)cc2c1NC(=O)CCN1CCN(C2CCCCC2)CC1	0.4	9	1.4	55*	0.9
O=C1NC(c2ccco2)Nc2ccccc21 (centres undefined)	1	23	1	5	0.8
c1ccc(COc2ccc(Oc3nc(N4CCCCC4)nc(N4CCOCC4)n3)nn2)cc1	0.1	59*	1.5	88*	0.4
OC(COCc1ccccc1)CN1CCN(c2ccccc2F)CC1 (centres undefined)	1	0	1	-2	1
Cc1ccccc1C(=O)c1cccn1CC(=O)N1CCCCCC1	0.7	32	1	33	0.7
CSc1ccccc1NC(=O)CSCc1ccc(Br)cc1	0.8	13	0.9	17	0.9
CC(=O)NCCC(=O)Nc1sc2c(c1-c1nc3ccccc3[nH]1)CCCC2	0.6	61*	1.6	36	0.4
O=C(Nc1ccccc1C(=O)N1CCOCC1)c1cccc(S(=O)(=O)N2CCCC2)c1	1.1	3	1.1	-9	1
CCOc1cc2c(cc1C(C)(C)C)NC(=O)CS2	1	-10	1	-1	1.1
O=C(Nc1ccc2c(c1)OCCO2)C1CCN(C(=O)c2ccccc2)CC1	0.9	.	1.3	9	.
CC(C)n1nnnc1SCC(=O)NCc1ccc2c(c1)OCO2	0.5	40	1	46	0.6
CCN1CCN(Cc2c(C)[nH]c3ccc(OC)cc3c2=O)CC1	0.9	-10	0.9	8	1.1
Cc1ccc2[nH]c(=O)c(N3CCOCC3)c(-c3ccccc3)c2c1	1.1	-11	0.9	-7	1.1
SMILES	CYP2C19 act	CYP2C9 inh	PLAP act	CYP2C19 inhib	CYP2C9 act
COc1ccc(S(=O)(=O)N(C)CC(=O)Nc2ccc3c(c2)OCO3)cc1	0.4	54*	1	61*	0.5
CCOC(=O)c1oc2ccccc2c1NC(=O)c1cc(OC)cc(OC)c1	0.9	13	1.1	8	0.9
C=CCOn1c(=O)c(-c2ccc(OC)c(OC)c2)[n+]([O-])c2ccccc21	1.1	1	1	-6	1
Cc1ccc(C(=O)N/C(=C\c2cccs2)C(=O)NCc2ccncc2)cc1	0.9	0	0.9	9	1
OC1(c2ccc(F)cc2)CCN(Cc2ccccc2)C1 (centres undefined)	0.2	1	0.8	84*	1
Cc1ccc2nc(-c3cccc(NC(=O)c4ccc5c(c4)OCCO5)c3)oc2c1	0.4	87*	1.4	64*	0.1
O=C(Cn1cnc2ccccc2c1=O)NCc1ccc2c(c1)OCO2	0.9	8	0.7	6	0.9
Cc1ccccc1Cn1ccc(NC(=O)c2cc3nc(-c4ccco4)cc(C(F)(F)F)n3n2)n1	0.5	58*	1.3	50*	0.4

Bioassay records deposited in PubChem by Sanford-Burnham Center for Chemical Genomics.
